In PubChem BioAssay (EPA / NIEHS) one finds outcome and AC50 data, which are given here for 19 molecules.

Experiment [1] in a line: STM_H9_OrnCyssISnorm_ratio: Stemina devTOX quickPredict H9 human embryonic stem cell (hESC)-based Assay for Ornithine (ORN):Cystine (CYSS) Ratio (AID 2283714). The gist of the method:
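Ratio of internal-standard-normalized ornithine to cystine, measured by UPLC-HRMS in spent media from the last 24 h. H9 cells kept pluripotent, dosed 72 h with daily media and compound renewal; DMSO 0.1% serves as baseline.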

Experiment [2] in a line: CEETOX_H295R_MTT_cell_viability: Viability Assessment in the CeeTox HT-H295R MTT Assay (AID 2283718; active = hit-call score of the fitted dose curve at least 0.9, where 1 is the maximum; inactive = score below 0.9;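 for AC50: curve fitted both ways so AC50 may mark viability loss or gain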). The gist of the method: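 MTT reduction (0.5 mg/ml, 4 h at 37 C; absorbance at 570 and 650 nm) gave viability as background-corrected percent change versus controls. H295R cells had 48 h forskolin (10 uM) prestimulation, then 48 h chemical exposure at 0.1% DMSO.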
Experiment [3] relates to Thyroperoxidase (TPO), gene 54314. The experiment in a line: CCTE_Simmons_AUR_rTPO: CCTE's Amplex UltraRed Assay for Thyroperoxidase (TPO) Inhibition, Simmons Lab (AID 2283662).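 For AC50: potency for loss of signal meaning inhibition of peroxidase activity.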 The gist of the method:
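Rat thyroid microsomes (5 ug protein) with 25 uM Amplex UltraRed and 300 uM H2O2 in 200 mM phosphate buffer, 30 min at 37C in dark; fluorescence 544/590 nm. Eight concentrations, 5 nM–87.5 uM final, 0.5% DMSO, triplicate biological replicates.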

A short description of experiment [4]: CCTE_Simmons_CellTiterGLO_HEK293T: Viability Assessment in CCTE's Assays for Thyroperoxidase (TPO) Inhibition, Simmons Lab (AID 2283665).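 For AC50: cells exposed to compound for 24 h before readout; actives reduce ATP signal below DMSO vehicle meaning cytotoxicity.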 The gist of the method:
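Luciferase-coupled ATP content after 24 h exposure gives viability; 8-point series from 5 nM to 87.5 uM final in 0.5% DMSO. Human HEK293T cells, 1% FBS medium, three biological replicates, dichlone positive control.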
In general terms: In ATP-based viability assays light output follows the ATP content of the culture.

Experiment [5] is described as follows: Tanguay_ZF_120hpf_JAW_legacy: (Legacy) Oregon State University Tanguay Lab 120 Hour Post-fertilization zebrafish Assay for Jaw Malformation (AID 2283638). In outline: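 Static waterborne exposure of dechorionated wild-type (Tropical 5D) zebrafish from 6 to 120 hpf at 28C, 0.64% DMSO vehicle; 5uM trimethyltin chloride served as positive control. Jaw morphology recorded as binary at 120 hpf.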

The nature of experiment [6]: Tanguay_ZF_120hpf_OTIC_legacy: (Legacy) Oregon State University Tanguay Lab 120 Hour Post-fertilization zebrafish Assay for Otic Vesicle Malformation (AID 2283639). In outline:
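Binary scoring of otic vesicle defects at 120 hpf in zebrafish (Tropical 5D) held under static exposure at 28C, sealed and shaded, with final DMSO 0.64%. Embryos dying by 24 or 120 hpf excluded; fitted positively against DMSO.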

A short description of experiment [7]: Tanguay_ZF_120hpf_PE_legacy: (Legacy) Oregon State University Tanguay Lab 120 Hour Post-fertilization zebrafish Assay for Pericardial Edema (AID 2283640). The gist of the method:
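Read-out is the presence or absence of pericardial edema at 120 hpf under brightfield, with gain of signal fitted against DMSO controls. Larvae (5D wild-type) were statically exposed at 28C with 0.64% final DMSO.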

Experiment [8] is described as follows: Tanguay_ZF_120hpf_BRAI_legacy: (Legacy) Oregon State University Tanguay Lab 120 Hour Post-fertilization zebrafish Assay for Brain Malformation (AID 2283641). The gist of the method: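 Brain malformation in Tropical 5D zebrafish was recorded as a binary endpoint after static compound exposure from early development to 120 hpf at 28C. Activity was analysed against DMSO as negative control.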

Experiment [9] in a line: Tanguay_ZF_120hpf_SOMI_legacy: (Legacy) Oregon State University Tanguay Lab 120 Hour Post-fertilization zebrafish Assay for Somite Malformation (AID 2283647). In outline:
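5D WT zebrafish; chorion removed 4 hpf; 1 embryo/well from 6 hpf; static exposure to 120 hpf, 28C, 0.64% DMSO final. Endpoint: somite malformation, binary, brightfield. Mortality excluded.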

Experiment [10] is described as follows: Tanguay_ZF_120hpf_PFIN_legacy: (Legacy) Oregon State University Tanguay Lab 120 Hour Post-fertilization zebrafish Assay for Pectoral Fin Malformation (AID 2283648).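 Note: each larva judged yes or no for fin defect by brightfield with dead larvae skipped.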 In outline:
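Pectoral fin malformation was recorded as a binary endpoint at 120 hpf in wild-type Tropical 5D larvae, which had been dechorionated and exposed statically from 6 hpf at 28C in 0.64% DMSO. Dead embryos were excluded.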

A short description of experiment [11]: Tanguay_ZF_120hpf_CFIN_legacy: (Legacy) Oregon State University Tanguay Lab 120 Hour Post-fertilization zebrafish Assay for Caudal Fin Malformation (AID 2283649). The gist of the method: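 Embryos were collected from Tropical 5D wild-type adults and dechorionated at 4 hpf. At 6 hpf each was exposed, one per well, at 0.64% DMSO and 28C. At 120 hpf fin morphology was scored; dead embryos were excluded.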

Experiment [12] can be described thus: Tanguay_ZF_120hpf_PIG_legacy: (Legacy) Oregon State University Tanguay Lab 120 Hour Post-fertilization zebrafish Assay for Pigmentation Malformation (AID 2283650). The gist of the method: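 Pigment malformation recorded as a binary call at 120 hpf in zebrafish (Tropical 5D) exposed singly from 6 hpf after pronase dechorionation. Static, sealed, 28C exposure, 0.64% DMSO; mortality excludes scoring; positive-direction fit against DMSO.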

The nature of experiment [13]: Tanguay_ZF_120hpf_CIRC_legacy: (Legacy) Oregon State University Tanguay Lab 120 Hour Post-fertilization zebrafish Assay for Circulatory Malformation (AID 2283651). In outline: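 Binary circulatory malformation call at 120 hpf by brightfield imaging of zebrafish larvae; chorion removed at 4 hpf, static exposure from 6 hpf in sealed dark plates at 28C, final DMSO 0.64%; non-mortality endpoints skipped if embryo died.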

Experiment [14] can be described thus: Tanguay_ZF_120hpf_SWIM_legacy: (Legacy) Oregon State University Tanguay Lab 120 Hour Post-fertilization zebrafish Assay for Swim Bladder Malformation (AID 2283654).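 Note: swim bladder malformation in each larva scored yes or no under brightfield.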 In outline: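 Scoring is binary for swim bladder defects at 120 hpf, by brightfield inspection of zebrafish larvae. Embryos were exposed singly from 6 hpf after pronase dechorionation, at 28C with 0.64% DMSO; mortality excluded scoring.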

The nature of experiment [15]: Tanguay_ZF_120hpf_TRUN_legacy: (Legacy) Oregon State University Tanguay Lab 120 Hour Post-fertilization zebrafish Assay for Truncated Body (AID 2283655). The gist of the method:
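5D wild-type larvae; pronase dechorionation; static exposure 6→120 hpf, 28C; DMSO 0.64% final; 5uM trimethyltin chloride positive control. Readout: presence/absence of truncated body, analyzed relative to DMSO.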

Experiment [16] is described as follows: Tanguay_ZF_120hpf_NC_legacy: (Legacy) Oregon State University Tanguay Lab 120 Hour Post-fertilization zebrafish Assay for Notochord and Tail Malformation (AID 2283656). In outline:
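Binary scoring of notochord distortion by brightfield microscopy; embryos dying were not scored. Wild-type Tropical 5D embryos, chorion removed, exposed singly and statically from 6 to 120 hpf, 28C, sealed, 0.64% DMSO.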

A short description of experiment [17]: Tanguay_ZF_120hpf_TR_legacy: (Legacy) Oregon State University Tanguay Lab 120 Hour Post-fertilization zebrafish Assay for Touch Response (AID 2283667). In outline: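 Binary touch-response endpoint in larvae at 120 hpf after static waterborne exposure from embryo stage (28°C, 0.64% DMSO vehicle, 5 uM trimethyltin chloride as positive control); embryos dead at 24 or 120 hpf excluded; fitted as gain versus DMSO.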

The nature of experiment [18]: Tanguay_ZF_120hpf_ActivityScore_legacy: (Legacy) Oregon State University Tanguay Lab 120 Hour Post-fertilization zebrafish Assay Score for Activity (AID 2283742). In outline: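 Binary scoring of mortality and morphology by brightfield at 24 and 120 hpf, summarised into one activity score from 18 components relative to DMSO. Wild-type Tropical 5D zebrafish, chorion removed at 4 hpf, static exposure 6–120 hpf, 28 °C.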

Records with an inconclusive call do not appear. Activity calls are given as the source filed them. Rule for the calls, unless noted: active = hit-call score of the fitted dose curve at least 0.9, where 1 is the maximum; inconclusive = response in the unintended direction; inactive = score below 0.9.

Regarding `COC(=O)C=Cc1ccccc1`, the outcome in [1] was inactive.

The AC50 is the concentration at which the activity in the assay is half-maximal. On to `O=C(OCc1ccccc1)c1ccc(O)cc1`, for which the half-maximal activity concentration (AC50) in [2] is 10.6 µM (active).

Turning to `COc1ccc(C(=O)c2ccccc2)c(O)c1`, the molecule was classed as inactive in experiment [3], in experiment [4], in experiment [1] and in experiment [2].

For `N#Cc1ccc(C(c2ccc(C#N)cc2)n2cncn2)cc1`, the call in experiment [3] and in experiment [2] was inactive.

On to `Oc1ccccc1Cc1ccccc1O`, for which the AC50 in experiment [1] is 60.6 µM (active).

As for `CCCCCCCOC(=O)c1ccc(O)cc1`, the figures for the half-maximal activity concentration (AC50) in experiment [3] and in experiment [4] were 52.6 µM (active) and 35.7 µM (active), respectively.

In the case of `C/C=C/C=C/CCCCCCCO`, the AC50 in experiment [3] is 25.8 µM (active); in experiment [4] it was 87.2 µM (active).

On to `Cc1ccc([N+](=O)[O-])cc1N`, for which the molecule was classed as inactive in experiment [5], in experiment [6], in experiment [7], in experiment [8], in experiment [9] and in experiment [10]. Also, the molecule was called inactive in experiment [11], in experiment [12], in experiment [13], in [14], in experiment [15] and in experiment [16]. The molecule was classed as inactive in [17] and in experiment [18].

In the case of `CCN1CN(CC)CN(CC)C1`, the AC50 in experiment [2] was 0.396 µM (active).

Turning to `CCCCCCCCCC[N+](C)(CCCCCCCCCC)CCC[Si](OC)(OC)OC`, the AC50 was 48.9 µM (active) in [3] and 16 µM (active) in experiment [4].

For the molecule `CC(C)c1ccc(O)c(C(C)C)c1`, the AC50 was 29.7 µM (active) in [3] and 28.4 µM (active) in [4]. In addition, the molecule was classed as inactive in experiment [2].

Take `O=C(O)c1cc(O)c2ccccc2c1O`: the values for the AC50 in experiment [3] and in experiment [4] were 30.7 µM (active) and 28.6 µM (active), respectively. Moreover, the molecule was classed as inactive in experiment [2].

As for `CC(CCC(=O)O)(c1ccc(O)cc1)c1ccc(O)cc1`, in [3], the AC50 was 18.3 µM (active). The outcome in experiment [1] was inactive.

As for `CC(C)(c1ccccc1)c1ccc(Nc2ccc(C(C)(C)c3ccccc3)cc2)cc1`, the AC50 was 33.8 µM (active) in experiment [3] and 86 µM (active) in experiment [2].

For `CCc1occc(=O)c1O`, in [3], the AC50 is 31 µM (active).

In the case of `O=c1c(O)c(-c2ccc(O)cc2O)oc2cc(O)cc(O)c12`, the AC50 in experiment [3] was 0.337 µM (active). For the same molecule, the outcome in [4] was inactive.

As for `CCCCCCCCCCCCc1ccc(O)cc1`, the AC50 in experiment [3] was 26.2 µM (active); in experiment [4], 11.4 µM (active).

Consider `CCCCC1C(=O)N(c2ccccc2)N(c2ccccc2)C1=O`, for which the AC50 in experiment [3] was 39.6 µM (active). The result in experiment [4], in [1] and in [2] was inactive.

Consider `CCCCC/C=C\C/C=C\CCCCCCCC(=O)O`, for which the figures for the AC50 in experiment [3] and in experiment [4] were 43.8 µM (active) and 86.4 µM (active), respectively.
